Her2 expr inh: inhibitors of Her2 protein expression, primary screen, SKBR-3 cells, AlphaScreen, 66K library; Receptor tyrosine-protein kinase erbB-2 (Homo sapiens), P04626; SKBR-3 HER2 protein level, 18-24 h; hits give low values; HER2 level % of control, % at 10 µM; hit rate 0.69% among 65,000; AID 645, 2007;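 active = HER2 level under 5% of the carrier-only control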;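 also: lower value means stronger loss of Her2 protein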
FXIa inh mix: FXIa protease inhibitors in compound pools, primary screen, biochemical, 10-compound mixtures; purified FXIa, fluorogenic substrate, pooled mixtures; inhibition, % at 5 µM; hit rate 0.19% among 62,000; AID 680, 2007;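 also: each value is inhibition by a whole ten-compound pool holding the compound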
Target sequence (P03951 19-387 limits assumed): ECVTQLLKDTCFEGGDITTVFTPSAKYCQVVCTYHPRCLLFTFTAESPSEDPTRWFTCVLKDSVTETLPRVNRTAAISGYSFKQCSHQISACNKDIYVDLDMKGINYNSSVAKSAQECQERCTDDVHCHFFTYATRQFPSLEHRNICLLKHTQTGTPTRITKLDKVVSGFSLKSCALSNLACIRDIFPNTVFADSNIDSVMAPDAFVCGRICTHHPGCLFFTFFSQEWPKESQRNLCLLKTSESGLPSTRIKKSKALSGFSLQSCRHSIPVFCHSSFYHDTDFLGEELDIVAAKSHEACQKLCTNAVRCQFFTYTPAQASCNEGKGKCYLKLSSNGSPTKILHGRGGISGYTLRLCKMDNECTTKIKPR
Target sequence (P03951 388-625 limits assumed): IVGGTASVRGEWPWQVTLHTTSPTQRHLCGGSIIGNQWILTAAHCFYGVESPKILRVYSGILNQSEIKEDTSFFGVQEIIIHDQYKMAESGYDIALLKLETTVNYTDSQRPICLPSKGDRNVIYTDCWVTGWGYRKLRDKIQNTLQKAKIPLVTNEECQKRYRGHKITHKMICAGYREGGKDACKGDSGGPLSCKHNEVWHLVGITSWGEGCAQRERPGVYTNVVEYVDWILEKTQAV
M1 antagonist: antagonists of rat M1 muscarinic receptor | hit rate 3.4% among 64,000 | AID 628, 2007 | Muscarinic acetylcholine receptor M1 (Rattus norvegicus), P08482 | CHO-M1 cells, Fluo-4 calcium, ACh EC80 antagonist mode; hits give low values | B-score at 10 µM;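 active = calcium fluorescence response, raw or row-and-column corrected B-score, differing from the plate sample mean either way at a set confidence level, mostly lower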
JNK3 inh: JNK3 kinase activity inhibitors, primary screen, biochemical, human, purified enzyme | HTS | hit rate 0.61% among 60,000 | AID 746, 2007 | inhibition, % at 8 µM; in the data active = inhibition above about 17%
FXIIa mix inh: human factor XIIa inhibitors, primary screen, biochemical, pooled compound mixtures, fluorogenic substrate. purified FXIIa. inhibition, % at 5 µM. hit rate 0.2% among 62,000
M1 ag: M1 muscarinic receptor agonists, primary screen, CHO-M1 cells, Fluo-4 calcium, agonist mode. Muscarinic acetylcholine receptor M1. Fluo-4 calcium fluorescence; hits give high values. B-score at 10 µM. hit rate 3% among 64,000;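 active = fluorescence rise, raw or as B-score row- and column-corrected plate score, outside the 99.7% band of its plate's samples, either direction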
M1 antag confirm: rat M1 muscarinic receptor antagonists, confirmation, CHO cells, Fluo-4 calcium, duplicate; hit rate 43% among 1,700; AID 677, 2007; shares compounds with M1 antagonist; ACh EC80 antagonism; hits give low values; calcium response (max-min fluorescence) at 10 µM;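 active = calcium response below the same-plate mean of wells given acetylcholine alone at its 80%-effect dose, minus 3 SD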
mGluR4 antag: human mGluR4 response to M1 antagonist hits, M1 allosteric modulator project, cell-based, antagonist mode, secondary assay 1 | shares compounds with M1 antagonist | CHO-mGluR4 calcium flux, Fluo-4 fluorescence, glutamate EC80; hits give low values | fluorescence response (max-min) at 10 µM | hit rate 0.9% among 1,700;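 active = fluorescence response below the plate's average for near-maximal glutamate wells, less 3 SD of those wells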;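 also: raw unnormalized fluorescence span taken in the window right after glutamate addition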
Hits are given with their value; i = inactive; nt = no result given. The list is not random: actives were taken first. Their share in the collection is about 6.9%. Rule as the data show it, unless noted: active = inhibition above about 20% (passing the limit was not always enough); inactive = the rest.

SMILES	Her2 expr inh	FXIa inh mix	M1 antagonist	JNK3 inh	FXIIa mix inh	M1 ag	M1 antag confirm	mGluR4 antag
Cc1cc(C)c(C#N)c(N2CCN(CCOc3ccc(Cl)cc3)CC2)n1	i	i	i	i	i	i	nt	nt
O=C(NC1CCCCCC1)c1cccs1	i	i	i	i	i	i	nt	nt
c1coc(CNc2nc(N3CCCCC3)nc3ccccc23)c1	i	i	-1.49	i	i	i	i	i
CC(C)CCN(C)C1CCN(S(=O)(=O)c2cccc(C(F)(F)F)c2)CC1	i	i	-9	i	i	i	215	i
Cc1c(NC(=O)OCCSc2nc(N(C)C)nc(N(C)C)n2)sc(=S)n1C	nt	i	i	nt	i	i	nt	nt
NCC[C@H](O)C(=O)N[C@@H]1C[C@H](N)[C@@H](O[C@H]2O[C@H](CN)[C@@H](O)[C@H](O)[C@H]2O)[C@H](O)[C@H]1O[C@H]1O[C@H](CO)[C@@H](O)[C@H](N)[C@H]1O	i	nt	nt	nt	nt	nt	nt	nt
Cc1ccc(-c2nnc(N3CCN(C(=O)c4ccco4)CC3)c3ccccc23)cc1	i	i	-6.9	i	i	i	209	i
O=C(CSCc1cnn(-c2ccccc2)c1-n1cccc1)NCCN1CCOCC1	i	i	-2.73	nt	i	i	520	i
O=C(NCCCN1CCN(c2cccc(Cl)c2)CC1)C1CCC(=O)N1Cc1ccccc1Cl (stereo not given)	i	i	-2	i	i	i	i	i
NC(=O)NCC12CC3CC(CC(C3)C1)C2	i	i	-2.9	i	i	i	i	i
COc1ccc(CNC(=O)CSc2nnnn2-c2ccccc2)cc1	i	i	-4.8	i	i	i	i	i
CS(=O)(=O)c1cccc(C(=O)NCc2ccccc2)c1	i	i	i	i	i	i	nt	nt
COc1ccccc1Cn1c2nc3ccccc3nc2c2c(=O)n(CC(C)C)cnc21	i	nt	i	i	nt	i	nt	nt
Cc1cc(N2CCN(c3nc(N4CCOCC4)nc4ccccc34)CC2)c2ccccc2n1	i	i	-7.1	i	i	i	24	i
CC(C)OCCCNC(=O)c1cc2c(s1)CS(=O)(=O)C2	i	i	-4.6	nt	i	i	i	i
CC1CCN(CC(O)COC2CCC(C(C)(C)C)CC2)CC1 (stereo not given)	i	i	-4.03	i	i	i	i	i
O=C(CN1CCC(n2nnc3cc(F)ccc32)CC1)NCCc1nc2ccccc2[nH]1	i	i	i	i	i	i	nt	nt
C=CCc1ccccc1OCC(O)CN(C(C)C)C(C)C (stereo not given)	i	i	-2.03	i	i	i	382	i
COc1ccc(S(=O)(=O)N(CC(=O)O)Cc2ccccc2)cc1OC	i	i	-18	i	i	i	i	i
CC(C)n1c(C(=O)OCC(=O)NCc2ccc3c(c2)OCO3)cc2sccc21	i	i	i	nt	i	i	nt	nt
COc1ccc(C2C(CC(=O)O)=C(O)C(=O)N2c2ccccc2)cc1 (stereo not given)	i	i	i	i	i	i	nt	nt
COC(=O)CSc1nc2cc(C)ccc2cc1C#N	i	i	i	i	i	i	nt	nt
CCOC(=O)C1C(=O)N(C(=O)c2cncc(Br)c2)CC1c1ccccc1 (stereo not given)	i	i	i	i	i	i	nt	nt
O=C(N1CCN(CCO)CC1)N1c2ccccc2C=Cc2ccccc21	i	i	-3.2	i	i	i	437	i
CCOC(=O)N1CCC(NC(=O)c2sc3nc4n(c(=O)c3c2C)CCCC4)CC1	i	i	-2.6	nt	i	i	i	i
SMILES	Her2 expr inh	FXIa inh mix	M1 antagonist	JNK3 inh	FXIIa mix inh	M1 ag	M1 antag confirm	mGluR4 antag
O=C(NCc1cccnc1)C1c2ccccc2C(=O)N1C1CCCC1 (stereo not given)	i	i	i	i	i	i	nt	nt
CCOC(=O)c1ccc(-n2[nH]c(-c3ccccc3)cc2=O)cc1	i	i	-17	nt	i	i	i	i
COC(=O)\C(C(C)=O)=C(/C=C/C=C/N(C)C)N(C)C	i	i	-2.4	i	i	i	i	i
COc1ccc(S(=O)(=O)N2CCCN(CC(=O)C(C)(C)C)CC2)cc1	i	i	i	i	i	i	nt	nt
COC(=O)c1sc2ccccc2c1N	i	i	i	i	i	i	nt	nt
OC(COc1ccc(OCc2ccccc2)cc1)CN1CCCCC1 (stereo not given)	i	i	-6.6	i	i	i	358	i
Cc1cc(C)n(-c2nc3c(c(=O)[nH]c(=O)n3C)n2C(C)C)n1	i	i	i	i	i	i	nt	nt
COc1ccc(C2C(C(=O)Nc3cc(C)on3)c3ccccc3C(=O)N2C)cc1OC (stereo not given)	i	i	i	nt	i	i	nt	nt
CCCC1=C(C(=O)OCC)C(c2ccc(F)cc2)n2ncnc2N1 (stereo not given)	i	i	i	i	i	i	nt	nt
COc1ccc(-c2nn(-c3ccccc3)cc2C(=O)O)cc1	i	i	i	i	i	i	nt	nt
Cc1cccc(C)c1OCC(=O)Nc1cccc(NC(=O)c2ccco2)c1	i	i	i	i	i	i	nt	nt
O=C1CC(N2CCN(C/C=C/c3ccccc3)CC2)C(=O)N1CCc1ccccc1 (stereo not given)	i	i	-4	i	i	i	422	i
CC1(C)OC(=O)N(Cc2ccco2)C1(C)O (stereo not given)	i	i	i	i	i	i	nt	nt
CCOC(=O)C(C)Oc1cccc2c(=O)n(CC(=O)N3CCN(C(=O)OCC)CC3)ccc12 (stereo not given)	i	i	i	i	i	i	nt	nt
C=CCOn1c(=O)c(=O)n(OCc2ccccc2)c2ccccc21	i	i	-2.6	i	i	i	i	i
COc1ccc(OC)c(NC(=O)CCN2CCN(c3ccccc3)CC2)c1	i	i	i	i	i	i	nt	nt
Nc1[nH]c(=S)[nH]c(=O)c1-c1ccccc1	i	i	-2.3	i	i	i	i	i
C=CCn1c(SCCC(=O)O)nc2c1c(=O)n(C)c(=O)n2C	i	i	i	i	i	i	nt	nt
Cn1nnnc1SCC(=O)N1c2ccccc2Sc2ccc(Cl)cc21	i	i	-2.7	i	i	i	446	i
Cc1c(Cl)cccc1NC(=O)NC1CCCCC1	i	i	i	i	i	i	nt	nt
C(=N\n1cnnc1)/c1cccc2ccccc12	i	i	i	i	i	i	nt	nt
N=c1n(CCN2CCCCC2)c2ccccc2n1CC(O)c1cccc(Br)c1 (stereo not given)	i	i	-4.08	i	i	i	i	i
